These results are taken from PubChem BioAssay (NCI).

Among the test systems are NCI-H23 lung; NCI-H226 lung; NCI-H322M lung; HOP-62 NSCLC; NCI-H460 lung; HOP-92 NSCLC; NCI-H522 lung; A549/ATCC NSCLC; 786-0 renal; COLO 205 colon.
What all share (test): NCI-60 one-dose screen, 48 h (100 = growth as untreated, 0 = no growth, -100 = all killed)
Settings in all cases: 10 µM

This is part of a sample that, as a whole, favours compounds with a hit. Of some 83,000 tested, about 20% had one in any assay.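 Step 1: grow cells in 96-well plates. Step 2: add test compound at a single concentration. Step 3: incubate 48 h. Step 4: record percent growth.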 A number with no mark means an inactive call. Active and inactive are the calls of the source. How the source made its calls: active means growth percent below 10; inactive means the rest.

As to `C/C(=N\NC(N)=S)c1ccc(Nc2nc(SC(C)C)nc(-c3ccccc3)c2C#N)cc1`, the growth was 52.5% in the test on NCI-H23 lung; 27.5% in the test with NCI-H226 lung; 74.3% with NCI-H322M lung; 34.4% with HOP-62 NSCLC; 41.7% in the test with NCI-H460 lung; -11.1% (active) in the test with HOP-92 NSCLC. Besides, the growth with NCI-H522 lung is 78%; in the test on A549/ATCC NSCLC it was 53.7%; in the test on 786-0 renal it was 18.2%; in the test on COLO 205 colon, 92.5%.
Regarding `Cc1nc2c(cnn2-c2ccccc2)c(=O)n1-c1ccc(NC(=O)c2ccc(F)cc2)cc1`, the growth in the test with NCI-H23 lung was 50.2%; in the test with NCI-H226 lung, 56.2%; in the test on NCI-H322M lung, 86.1%; in the test with HOP-62 NSCLC, 64.6%; with NCI-H460 lung, 54.4%; in the test on HOP-92 NSCLC, 85.2%. Moreover, the growth is 63.9% with NCI-H522 lung, 54.6% in the test on A549/ATCC NSCLC, 82.5% in the test on 786-0 renal and 62.3% in the test with COLO 205 colon.
As for `COc1ccc2[nH]cc(/C=N/Nc3cccc(Cl)n3)c2c1`, the growth is 64.2% with NCI-H23 lung; 48.4% in the test with NCI-H226 lung; 71.2% in the test on NCI-H322M lung; 59.3% with HOP-62 NSCLC; 47.3% in the test on NCI-H460 lung; 27% in the test on HOP-92 NSCLC. Besides, the growth in the test with NCI-H522 lung is 27.1%; with A549/ATCC NSCLC, 69.8%; with 786-0 renal, 25.4%; in the test with COLO 205 colon, 57.5%.
Consider `O=c1[nH]c2ccccc2cc1CSc1ccc(Nc2nccc(-c3ccc(Cl)cc3)n2)cc1`, for which the growth was -26.6% (active) in the test on NCI-H23 lung; -70.5% (active) with NCI-H226 lung; 0.401% (active) with NCI-H322M lung; -68% (active) in the test with HOP-62 NSCLC; -59.6% (active) in the test with NCI-H460 lung; -68.1% (active) in the test with HOP-92 NSCLC. In addition, the growth with NCI-H522 lung is 2.64% (active); with A549/ATCC NSCLC, -39.7% (active); in the test on 786-0 renal, -80.1% (active); with COLO 205 colon, -16% (active).
Consider `CN1CCCN(Cc2ccc(C(=O)Nc3cccc(Nc4ccc5cc(O)ccc5n4)c3)cc2C(F)(F)F)CC1`, for which the growth in the test on NCI-H23 lung was 68.8%; in the test with NCI-H226 lung, 103%; with NCI-H322M lung it was 89.1%; in the test on HOP-62 NSCLC it was 95.9%; with NCI-H460 lung, 27.7%; in the test with HOP-92 NSCLC, 53.3%. For the same molecule, the growth was 80.3% in the test on NCI-H522 lung, 64.7% in the test with A549/ATCC NSCLC, 8.41% (active) in the test with 786-0 renal and 63.2% in the test with COLO 205 colon.
`CC1(C)CC[C@]2(C(=O)N3CCOCC3)CC[C@]3(C)C(=CC[C@@H]4[C@@]5(C)CC[C@H](NCO)C(C)(C)[C@@H]5CC[C@]43C)[C@H]2C1`: the growth is -88.1% (active) in the test on NCI-H23 lung; -88.3% (active) in the test with NCI-H226 lung; -97.8% (active) with NCI-H322M lung; -73.8% (active) with HOP-62 NSCLC; -92.7% (active) in the test with NCI-H460 lung; -64.3% (active) in the test on HOP-92 NSCLC. Besides, the growth is -79.8% (active) in the test on NCI-H522 lung, -85.8% (active) in the test with A549/ATCC NSCLC, -88.2% (active) with 786-0 renal and -72.7% (active) with COLO 205 colon.
`Cc1cc2nc3c4ccccc4n(CCO)c3nc2cc1C`: the growth is 60.1% in the test on NCI-H23 lung; 69.7% in the test on NCI-H226 lung; 92.4% in the test with NCI-H322M lung; 68.8% in the test with HOP-62 NSCLC; 98.3% in the test with NCI-H460 lung; 34.9% in the test on HOP-92 NSCLC. For the same molecule, the growth with NCI-H522 lung was 78.8%; in the test with A549/ATCC NSCLC it was 97.6%; in the test with 786-0 renal, 12.1%; with COLO 205 colon, 106%.
Regarding `COc1ccc(-c2nc(Nc3ccccc3S(N)(=O)=O)c3ccccc3n2)cc1`, the growth with NCI-H23 lung is -0.0975% (active); with NCI-H226 lung, -43% (active); with NCI-H322M lung, 35.1%; with HOP-62 NSCLC, 77.7%; in the test on NCI-H460 lung, -24.9% (active); with HOP-92 NSCLC it was 4.23% (active). In addition, the growth with NCI-H522 lung is 59.7%; in the test with A549/ATCC NSCLC, -2.67% (active); with 786-0 renal it was -16.5% (active); in the test on COLO 205 colon, 75.9%.
Turning to `Nc1nnc(-c2c[nH]c3ncccc23)c(-c2c[nH]c3ccc(Br)cc23)n1`, the growth in the test on NCI-H23 lung is 57.1%; in the test on NCI-H226 lung it was 63.6%; in the test on NCI-H322M lung, 60.5%; in the test with HOP-62 NSCLC, 49.4%; in the test with NCI-H460 lung, 27.2%; with HOP-92 NSCLC, 54.8%. For the same molecule, the growth was 47.9% in the test with NCI-H522 lung, 58.9% with A549/ATCC NSCLC, 40% in the test with 786-0 renal and 66.9% in the test with COLO 205 colon.
On to `CCOC(=O)C1=C(N)N(c2ccccc2)C2=C(C(=O)CC(C)(C)C2)C1c1ccc(Cl)cc1` (stereo not given), for which the growth in the test with NCI-H23 lung was 48.9%; with NCI-H226 lung, 70.4%; in the test with NCI-H322M lung it was 64.9%; in the test on HOP-62 NSCLC, 80.7%; with NCI-H460 lung, 13%; in the test with HOP-92 NSCLC, 69.5%. In addition, the growth was 38.4% with NCI-H522 lung, 33.9% in the test with A549/ATCC NSCLC, 67.3% in the test on 786-0 renal and -17.7% (active) with COLO 205 colon.
Regarding `COc1ccc(C(=O)/C=C/c2cc(F)cc(C(F)(F)F)c2)cc1S(N)(=O)=O`, the growth in the test on NCI-H23 lung is -74.8% (active); in the test with NCI-H226 lung, -29.3% (active); in the test on NCI-H322M lung, -3.66% (active); with HOP-62 NSCLC it was -47.4% (active); with NCI-H460 lung, -25.3% (active); in the test with HOP-92 NSCLC, -9.39% (active). Moreover, the growth in the test on NCI-H522 lung is -79.6% (active); with A549/ATCC NSCLC, 3.37% (active); in the test with 786-0 renal, -81% (active); in the test on COLO 205 colon, -53.1% (active).
For `CC(=O)c1ccc(NC(=O)NCn2c(=O)[nH]c3ccccc3c2=O)cc1`, the growth in the test on NCI-H23 lung is 103%; with NCI-H226 lung, 87.3%; in the test with NCI-H322M lung, 93.8%; in the test on HOP-62 NSCLC it was 96.3%; in the test with NCI-H460 lung, 112%; with HOP-92 NSCLC, 79.5%. Besides, the growth was 90.2% with NCI-H522 lung, 97.7% with A549/ATCC NSCLC, 102% with 786-0 renal and 109% in the test on COLO 205 colon.
Consider `CN1C(=O)/C(=C/c2ccc3ncsc3c2)NC1=NC12CC3CC(CC(O)(C3)C1)C2`, for which the growth with NCI-H23 lung was -21.1% (active); with NCI-H226 lung, -1.04% (active); in the test with NCI-H322M lung, 9.71% (active); in the test with HOP-62 NSCLC, 16.7%; with NCI-H460 lung, 9.92% (active); with HOP-92 NSCLC, 22.1%. Moreover, the growth was -46.8% (active) in the test on NCI-H522 lung, 16.7% with A549/ATCC NSCLC, 11.1% in the test on 786-0 renal and -37.9% (active) with COLO 205 colon.
With `Cc1ccc2nc(-c3ccc(-c4nnc(SCC(=O)Nc5ccc(Cl)cc5)o4)cc3)[nH]c2c1`, the growth in the test on NCI-H23 lung is 29.1%; in the test with NCI-H226 lung, 9.53% (active); in the test with NCI-H322M lung, 27.6%; in the test on HOP-62 NSCLC it was 61.8%; in the test with NCI-H460 lung it was 6.19% (active); with HOP-92 NSCLC, 84.9%. For the same molecule, the growth in the test on NCI-H522 lung is 51.1%; with A549/ATCC NSCLC, 29.1%; with 786-0 renal, 68.5%; in the test with COLO 205 colon, 46.1%.
As to `C#CCNC(=O)[C@]12CCC(C)(C)C[C@H]1C1=CC[C@@H]3[C@@](C)(CCC#N)[C@H](C(=C)C)CC[C@@]3(C)[C@]1(C)CC2`, the growth with NCI-H23 lung was 58.2%; with NCI-H226 lung, 76.5%; in the test with NCI-H322M lung it was 77.1%; with HOP-62 NSCLC, 68.5%; with NCI-H460 lung, 66.9%; in the test on HOP-92 NSCLC, 26.4%. Further, the growth was 64.5% in the test with NCI-H522 lung, 40.1% with A549/ATCC NSCLC, 74.6% in the test on 786-0 renal and 68% in the test on COLO 205 colon.
Take `Cc1cc(C(F)(F)F)ccc1C(=O)Nc1sc2c(c1C#N)CCC(=O)C2`: the growth in the test with NCI-H23 lung was -28.3% (active); in the test with NCI-H226 lung, -13% (active); in the test with NCI-H322M lung, 29.8%; with HOP-62 NSCLC, 1.05% (active); in the test on NCI-H460 lung it was 4.71% (active); with HOP-92 NSCLC, -64.4% (active). Further, the growth in the test with NCI-H522 lung is -62.9% (active); with A549/ATCC NSCLC it was 30%; with 786-0 renal it was 12.7%; in the test on COLO 205 colon, -94.4% (active).
`COc1cc(/C=N/NC(=O)c2ccc3nc(-c4ccc(Cl)cc4)[nH]c3c2)cc(OC)c1OC`: the growth in the test on NCI-H23 lung is -68.4% (active); in the test on NCI-H226 lung it was -50.5% (active); in the test on NCI-H322M lung, 3.86% (active); in the test on HOP-62 NSCLC, -77.5% (active); in the test with NCI-H460 lung, -34.8% (active); in the test with HOP-92 NSCLC, -64.5% (active). The growth was -44.2% (active) in the test with NCI-H522 lung, 29.2% in the test with A549/ATCC NSCLC, -4.1% (active) in the test on 786-0 renal and -9.12% (active) in the test on COLO 205 colon.
In the case of `COc1ccc(N(C)c2cc(C#N)nc3ccccc23)cc1N`, the growth with NCI-H23 lung is 9.56% (active); with NCI-H226 lung, 25.4%; with NCI-H322M lung, 47.9%; in the test on HOP-62 NSCLC, 36.2%; with NCI-H460 lung, 0.907% (active); in the test on HOP-92 NSCLC, 58.1%. Further, the growth in the test with NCI-H522 lung was -25.9% (active); in the test on A549/ATCC NSCLC, 17.8%; in the test on 786-0 renal, 22.6%; in the test with COLO 205 colon it was -76.8% (active).
Take `CCC(C)S(=O)(=O)c1oc(-c2ccc(C)cc2)nc1S(=O)(=O)c1ccccc1` (stereo not given): the growth is -86.8% (active) in the test with NCI-H23 lung; -10.3% (active) in the test with NCI-H226 lung; 65.1% with NCI-H322M lung; 28.7% with HOP-62 NSCLC; -13.9% (active) with NCI-H460 lung; -74.6% (active) in the test on HOP-92 NSCLC. The growth with NCI-H522 lung is -98.7% (active); in the test on A549/ATCC NSCLC, 35.9%; in the test with 786-0 renal, -48.8% (active); in the test on COLO 205 colon it was -85.5% (active).
On to `CC1=N/C(=C\c2ccc(N(C)C)cc2)C(=O)N1CCc1ccc(S(N)(=O)=O)cc1`, for which the growth is 98.5% in the test on NCI-H23 lung; 98.3% in the test with NCI-H226 lung; 107% in the test with NCI-H322M lung; 84.4% in the test on HOP-62 NSCLC; 107% in the test on NCI-H460 lung; 96.5% in the test on HOP-92 NSCLC. Further, the growth with NCI-H522 lung was 87.2%; with A549/ATCC NSCLC, 93.2%; in the test with 786-0 renal it was 101%; with COLO 205 colon, 113%.
